Experiment [1] can be described thus: qHTS assay to identify small molecule antagonists of the glucocorticoid receptor (GR) signaling pathway - cell viability counter screen (AID 720693). Note: nearly all actives have a fitted effect of over 55% in size. Note: potency is the fitted concentration of half-maximal effect. The following applies: GR-bla HeLa viability, CellTiter-Glo luminescence, 18 h, with 5 nM dexamethasone present; series mostly up to 58.5 µM.
Experiment [2] in a line: qHTS assay for identifying genotoxic compounds that show differential cytotoxicity against isogenic chicken DT40 cell lines with known DNA damage response pathways - wild type cell line (AID 743012). Note: nearly all actives have a fitted effect of over 60% in size. Note: potency is the fitted concentration of half-maximal effect. Particulars: DT40 wild type chicken cells viability, CellTiter-Glo, 40 h; series mostly up to 68.4 µM. In short, it runs like this:
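Luminescent ATP viability signal (CellTiter-Glo, 30 min RT) recorded after wild type DT40 cells were incubated with compounds for 40 h at 37 C/5% CO2.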
(In general: Quantitative high-throughput screening tests each substance at several concentrations.)

The nature of experiment [3]: qHTS assay for identifying genotoxic compounds that show differential cytotoxicity against isogenic chicken DT40 cell lines with known DNA damage response pathways - Rev3 mutant cell line (AID 743014). Note: nearly all actives have a fitted effect of over 55% in size. Note: potency is the fitted concentration of half-maximal effect. Particulars: chicken DT40 Rev3-/- viability, CellTiter-Glo, 40 h; series mostly up to 68.4 µM.
The nature of experiment [4]: qHTS assay for identifying genotoxic compounds that show differential cytotoxicity against isogenic chicken DT40 cell lines with known DNA damage response pathways - Rad54/Ku70 mutant cell line (AID 743015). Note: nearly all actives have a fitted effect of over 60% in size. Note: potency is the fitted concentration of half-maximal effect. The following applies: DT40 Rad54/Ku70 mutant viability, CellTiter-Glo, 40 h; series mostly up to 66.8 µM.
Experiment [5] deals with Androgen receptor (Homo sapiens) (UniProt P10275). Kind of experiment: qHTS assay to identify small molecule agonists of the androgen receptor (AR) signaling pathway (AID 743036; active = well fitted activation curve with a large enough effect in the signal ratio in the repeat runs, with a control signal flat, not every such curve was filed as active; the % refers to the signal ratio). The following applies: HEK293 AR-UAS-bla GripTite, beta-lactamase FRET ratio, 16 h; series mostly up to 62.4 µM. In short, it runs like this: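 Agonist activity was scored by beta-lactamase reporter fluorescence in stably transfected HEK293 cells exposed to compounds for 16 h at 37C and 5% CO2. Substrate loading took 2 h at room temperature.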

Experiment [6] in a line: qHTS assay to identify small molecule antagonists of the androgen receptor (AR) signaling pathway using the MDA cell line - cell viability counter screen (AID 743041; note: nearly all actives have a fitted effect of over 45% in size; note: potency is the fitted concentration of half-maximal effect). Particulars: MDA-kb2 viability, CellTiter-Fluor, 16 h, cells co-treated with R1881 androgen agonist; series mostly up to 70.3 µM. In short, it runs like this:
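In this qHTS counter assay, fluorescence intensity after CellTiter-Fluor addition indicated viability of MDA-kb2 AR-luc cells given compounds and R1881 for 16 h at 37C.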

The target of experiment [7] is Androgen receptor (Homo sapiens) (UniProt P10275). Put plainly: qHTS assay to identify small molecule antagonists of the androgen receptor (AR) signaling pathway using the MDA cell line (AID 743042; note: nearly all actives have a fitted effect of over 55% in size; note: potency is the fitted concentration of half-maximal effect). Particulars: MDA-kb2 AR-luc, MMTV luciferase, R1881 antagonist, 16 h; series mostly up to 70.3 µM. In short, it runs like this:
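MDA-kb2 cells (human breast carcinoma, stably carrying an MMTV-luciferase reporter responsive to AR and GR) were plated at 3,000 cells/well and preincubated 5 hr at 37C, then given compound plus R1881 agonist for 16 h. ONE-Glo luminescence was read.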

Experiment [8] shares this target. Kind of experiment: qHTS assay to identify small molecule agonists of the androgen receptor (AR) signaling pathway using the MDA cell line (AID 743040; note: nearly all actives have a fitted effect of over 20% in size; note: potency is the fitted concentration of half-maximal effect). The following applies: MDA-kb2 AR-luc cells, MMTV luciferase, 16 h; series mostly up to 70.3 µM. In short, it runs like this: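 Cell-based luciferase reporter: MDA-kb2, MMTV promoter (AR + GR response elements). 16 h compound exposure at 37C; ONE-Glo, 30 min RT, luminescence.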

Experiment [9] in a line: qHTS assay to identify small molecule antagonists of the androgen receptor (AR) signaling pathway - cell viability counter screen (AID 743033; note: nearly all actives have a fitted effect of over 45% in size). Particulars: AR-bla HEK293 viability, CellTiter-Glo luminescence, 16 h; series mostly up to 58.5 µM.
Experiment [10] addresses Androgen receptor (Homo sapiens) (UniProt P10275). Put plainly: qHTS assay to identify small molecule antagonists of the androgen receptor (AR) signaling pathway (AID 743035; active = well fitted inhibition curve with a large enough effect in the signal ratio in the repeat runs, not every such curve was filed as active; the % refers to the signal ratio; note: potency is the fitted concentration of half-maximal effect). The following applies: HEK293 AR-UAS-bla, R1881-stimulated, beta-lactamase FRET, 16 h; series mostly up to 58.5 µM. In short, it runs like this: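 Quantitative HTS of the Tox21 10K library used HEK293 AR-UAS-bla cells stimulated with R1881 alongside compound for 16 h at 37C, followed by beta-lactamase FRET detection (LiveBLAzer B/G, 2 h, RT).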

Where “and” joins values, the source holds several entries; their conditions need not be identical. Equal values may be shown once. Inconclusive results are not listed. Calls of active or inactive are those of the source. Unless noted, calls come from the whole dose curve; as a rule, active = well fitted curve in the direction sought with a large enough effect in the repeat runs; inconclusive = weak or mixed curves; inactive = no such curve, though single readings can be large; an effect the other way counts as inactive or inconclusive.

Chain of Androgen receptor (Homo sapiens) (P10275 whole entry, looked up): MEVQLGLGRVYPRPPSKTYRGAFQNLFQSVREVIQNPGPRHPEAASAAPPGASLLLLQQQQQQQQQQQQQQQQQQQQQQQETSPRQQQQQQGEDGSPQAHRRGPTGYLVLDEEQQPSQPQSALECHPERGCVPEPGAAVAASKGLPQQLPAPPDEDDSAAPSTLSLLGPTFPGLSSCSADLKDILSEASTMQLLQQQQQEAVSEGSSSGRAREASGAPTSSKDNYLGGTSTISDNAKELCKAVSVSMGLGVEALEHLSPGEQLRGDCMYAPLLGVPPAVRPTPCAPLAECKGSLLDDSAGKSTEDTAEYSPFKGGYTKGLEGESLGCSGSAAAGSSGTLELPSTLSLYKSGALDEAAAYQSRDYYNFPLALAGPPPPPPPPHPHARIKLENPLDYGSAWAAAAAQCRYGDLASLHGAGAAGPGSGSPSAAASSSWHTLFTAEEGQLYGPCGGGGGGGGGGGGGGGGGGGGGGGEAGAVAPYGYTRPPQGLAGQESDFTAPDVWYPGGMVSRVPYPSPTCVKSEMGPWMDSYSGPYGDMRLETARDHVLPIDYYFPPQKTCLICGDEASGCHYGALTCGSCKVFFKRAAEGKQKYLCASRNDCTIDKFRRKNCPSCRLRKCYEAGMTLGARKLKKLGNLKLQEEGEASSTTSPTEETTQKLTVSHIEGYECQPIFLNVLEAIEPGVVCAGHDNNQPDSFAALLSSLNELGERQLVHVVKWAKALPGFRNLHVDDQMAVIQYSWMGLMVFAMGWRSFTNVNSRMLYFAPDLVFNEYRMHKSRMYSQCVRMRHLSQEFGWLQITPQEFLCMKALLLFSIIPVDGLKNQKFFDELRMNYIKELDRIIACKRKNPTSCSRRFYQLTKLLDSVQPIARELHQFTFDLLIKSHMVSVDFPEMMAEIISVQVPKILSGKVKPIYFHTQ

Consider `NC(=S)N=Nc1ccc(NN=C(N)N)cc1`, for which the Potency result in experiment [1] and in experiment [5] was “inactive” throughout. For the same molecule, the Potency was 2.66 µM (active) in experiment [2]; 5.96 µM (active) in experiment [3]; 5.31 µM (active) in experiment [4]; 26.6 µM (active) in experiment [6]; 29.8 µM (active) in [7].
Take `COc1cc(-c2ccc(-[n+]3nc(-c4ccccc4)nn3-c3ccc([N+](=O)[O-])cc3)c(OC)c2)ccc1-[n+]1nc(-c2ccccc2)nn1-c1ccc([N+](=O)[O-])cc1`: the Potency in experiment [1] is 19 µM (active); in [2], 5.96 µM (active); in experiment [3] it was 7.5 µM (active); in [4] it was 5.31 µM (active); in experiment [7] it was 29.8 µM (active). Besides, in [8], the Potency result was “inactive”.
With `C=C1CC[C@@H]2[C@](C)(CO)[C@H](O)CC[C@@]2(C)[C@@H]1C/C=C1/C(=O)OC[C@H]1O`, the Potency entry in experiment [1], in experiment [5], in [8] and in experiment [6] was “inactive” throughout. The figures for the Potency in experiment [2], in experiment [3] and in experiment [4] were 5.96 µM (active), 8.41 µM (active) and 5.96 µM (active), respectively.
In the case of `COC(=O)[C@H]1[C@H]2C[C@@H]3c4[nH]c5ccccc5c4CCN3C[C@H]2C[C@@H](OC(=O)c2cc(OC)c(OC)c(OC)c2)[C@@H]1OC`, the Potency entry in experiment [1] and in experiment [6] was “inactive” each time. Also, the Potency in experiment [2] was 1.06 µM (active) and 11.9 µM (active); in experiment [3], 1.68 µM (active) and 21.1 µM (active); in experiment [4], 1.68 µM (active) and 26.6 µM (active).
`CCOC(=O)Cc1cccc(-c2cc(CCCCCCc3ccc(O[C@H]4O[C@H](COC(C)=O)[C@@H](OC(C)=O)[C@H](OC(C)=O)[C@@H]4OC(C)=O)c(-c4cccc(CC(=O)OCC)c4)c3)ccc2O[C@H]2O[C@H](COC(C)=O)[C@@H](OC(C)=O)[C@H](OC(C)=O)[C@@H]2OC(C)=O)c1`: the Potency result in experiment [1], in experiment [2], in experiment [3], in experiment [4] and in [6] was “inactive” in each case.
For the molecule `O=[N+]([O-])c1ccc(Oc2ccc(N=C=S)cc2)cc1`, the Potency result in experiment [1] was “inactive”. The Potency in experiment [2] was 13.3 µM (active); in [3], 23.7 µM (active); in [4], 18.8 µM (active); in [6] it was 26.6 µM (active).
Regarding `CC1(C)N=C(N)N=C(N)N1c1ccc(Cl)cc1`, the Potency result in [1] and in experiment [6] was “inactive” each time. Further, the Potency in experiment [2] is 0.422 µM (active); in experiment [3], 0.422 µM (active); in experiment [4], 1.19 µM (active).
Consider `CC1(C)S[C@@H]2[C@H](NC(=O)C(C(=O)Oc3ccc4c(c3)CCC4)c3ccccc3)C(=O)N2[C@H]1C(=O)O` (stereo partly drawn), for which the Potency entry in experiment [1], in experiment [2], in experiment [3], in [9], in experiment [5] and in experiment [8] was “inactive” in each case. Besides, the Potency result in experiment [6] and in experiment [7] was “inactive” each time.
With `CCNC(=O)[C@@H]1CCCN1C(=O)[C@H](CCCN=C(N)N)NC(=O)[C@H](CC(C)C)NC(=O)[C@@H](CC(C)C)NC(=O)[C@H](Cc1ccc(O)cc1)NC(=O)[C@H](CO)NC(=O)[C@H](Cc1c[nH]c2ccccc12)NC(=O)[C@H](Cc1cnc[nH]1)NC(=O)[C@@H]1CCC(=O)N1`, the Potency result in [1], in experiment [2], in experiment [3], in experiment [9] and in [6] was “inactive” each time.
As to `O=C(O)c1ccc(NC(=O)[C@H](Cc2ccc(O)cc2)NC(=O)c2ccccc2)cc1`, the Potency result in experiment [1], in [2], in experiment [3], in [9], in [5] and in experiment [6] was “inactive” throughout. The Potency entry in experiment [7] is “inactive”.
With `CC(=O)Nc1ccc(NC(=S)NC(=O)c2ccc(C(C)(C)C)cc2)cc1`, the Potency result in experiment [1], in experiment [9] and in experiment [6] was “inactive” in each case. Moreover, the Potency in experiment [2] and in [3] was 2.66 µM (active) in each case.
For `CCC(=O)O[C@]1(C(=O)CCl)[C@@H](C)C[C@H]2[C@@H]3C[C@H](F)C4=CC(=O)C=C[C@]4(C)[C@@]3(F)[C@@H](O)C[C@@]21C`, the Potency result in [1], in experiment [9] and in experiment [6] was “inactive” throughout. In addition, the values for the Potency in experiment [2] and in [3] were 11.9 µM (active) and 7.5 µM (active), respectively.
As to `CCN(CC)Cc1cc(Nc2ccnc3cc(Cl)ccc23)ccc1O`, the Potency result in experiment [1] and in experiment [7] was “inactive” in each case. For the same molecule, the Potency in experiment [2] was 7.17 µM (active); in [3], 7.17 µM (active); in experiment [4], 8.04 µM (active).
`CC(=O)[C@@]1(O)CC[C@H]2[C@@H]3C=C(Cl)C4=CC(=O)CC[C@]4(C)[C@H]3CC[C@@]21C`: the Potency result in experiment [1], in experiment [9], in [6] and in experiment [7] was “inactive” in each case. Further, the Potency in [2] is 11.9 µM (active); in experiment [3], 23.7 µM (active); in experiment [10] it was 0.674 µM (active); in experiment [8], 0.596 µM (active).
Consider `CCCCCCCCCCCCCCCC(=O)OCCC1CCN(CCCN2c3ccccc3Sc3ccc(S(=O)(=O)N(C)C)cc32)CC1`, for which the Potency entry in experiment [1], in experiment [2], in experiment [3], in experiment [9] and in experiment [6] was “inactive” each time.

Source of the values: PubChem BioAssay (Tox21).
